# In the supplement of paper PMC8728848:
# The sample as a whole holds a higher share of the strongest signals than the screen did.
# B1: DC-SIGN (Canis lupus), XP_853402 (protein)
# chain: AGLCRPCPWKWELFQESCYFFSQTQNTWKESISACQNLRAQLVIINSTEEQKFLKSWNTRNNQRTWIGLSDHHNEGSWKWVDNTPLQLSFWKEGEPNNHGDEDCVELYSDGWNDNRCSTENFWICKKPSSPCPGPGLNDIFEAQKIEWHE
# Key:
# Experiment in all cases: glycan array binding signal (z-score within array); higher = stronger binding
# Conditions in all cases: glycan notation: IUPAC condensed, linker removed
# [1] = biological target: Fuc(a1-2)Gal(b1-3)[Fuc(a1-4)]GlcNAc(b1-2)Man(a1-3)[Fuc(a1-2)Gal(b1-3)[Fuc(a1-4)]GlcNAc(b1-2)Man(a1-6)]Man(b1-4)GlcNAc(b1-4)GlcNAc
# In short: (§1)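 Glycan array binding is given as a within-array Z-score, which can be read as non-binding when negative. The arrays, 3228 of them, came from the Consortium for Functional Glycomics database and were retained only where the protein sequence was available. Z-scores were averaged across arrays of the same protein sequence at different concentrations or buffers and across linkers.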
# [2] = biological target: Fuc(a1-2)[GalNAc(a1-3)]Gal(b1-4)GlcNAc
# In short: as §1
# Fuc(a1-3)GlcNAc = biological target: Fuc(a1-3)GlcNAc
# In short: as §1
# [3] = biological target: Fuc(a1-3)[Gal(b1-4)]GlcNAc(b1-2)Man(a1-3)[Fuc(a1-3)[Gal(b1-4)]GlcNAc(b1-2)Man(a1-6)]Man(b1-4)GlcNAc(b1-4)GlcNAc
# In short: as §1
# [4] = biological target: Fuc(a1-3)[Gal(b1-4)]GlcNAc(b1-4)Gal(b1-4)[Fuc(a1-3)]GlcNAc
# In short: as §1
# [5] = biological target: Gal(a1-3)[Gal(a1-4)]Gal(b1-4)GlcNAc
# In short: as §1
# Gal(b1-2)Gal = biological target: Gal(b1-2)Gal
# In short: as §1
# [6] = biological target: Gal(b1-3)GlcNAc(b1-3)Gal(b1-4)Glc
# In short: as §1
# [7] = biological target: Gal(b1-3)[Fuc(a1-4)]GlcNAc(b1-2)Man(a1-3)[Gal(b1-3)[Fuc(a1-4)]GlcNAc(b1-2)Man(a1-6)]Man(b1-4)GlcNAc(b1-4)[Fuc(a1-6)]GlcNAc
# In short: as §1
# [8] = biological target: Gal(b1-3)[Neu5Ac(a2-6)]GalNAc
# In short: as §1
# [9] = biological target: Gal(b1-4)GalNAc(b1-3)[Fuc(a1-2)]Gal(b1-4)GlcNAc
# In short: as §1
# Gal3S(b1-3)GlcNAc = biological target: Gal3S(b1-3)GlcNAc
# In short: as §1
# [10] = biological target: GlcNAc(a1-4)Gal(b1-3)GlcNAc
# In short: as §1
# [11] = biological target: GlcNAc(a1-4)Gal(b1-4)GlcNAc(b1-3)Gal(b1-4)GlcNAc(b1-3)Gal(b1-4)GlcNAc
# In short: as §1
# [12] = biological target: GlcNAc(a1-4)Gal(b1-4)GlcNAc(b1-3)Gal(b1-4)[Fuc(a1-3)]GlcNAc(b1-3)Gal(b1-4)[Fuc(a1-3)]GlcNAc
# In short: as §1
# [13] = biological target: GlcNAc(a1-6)Gal(b1-4)GlcNAc
# In short: as §1
# [14] = biological target: GlcNAc(b1-3)[GlcNAc(b1-6)]Gal(b1-4)GlcNAc
# In short: as §1
# [15] = biological target: GlcNAc(b1-4)GlcNAc(b1-4)GlcNAc(b1-4)GlcNAc(b1-4)GlcNAc
# In short: as §1
# [16] = biological target: Man(a1-2)Man(a1-2)Man(a1-3)Man
# In short: as §1
# [17] = biological target: Man(a1-2)Man(a1-3)[Man(a1-2)Man(a1-6)]Man
# In short: as §1
# [18] = biological target: Man(a1-2)Man(a1-3)[Man(a1-2)Man(a1-6)]Man(a1-6)[Man(a1-2)Man(a1-2)Man(a1-3)]Man
# In short: as §1
# [19] = biological target: Man(a1-2)Man(a1-3)[Man(a1-2)Man(a1-6)]Man(a1-6)[Man(a1-2)Man(a1-2)Man(a1-3)]Man(b1-4)GlcNAc(b1-4)GlcNAc
# In short: as §1
# [20] = biological target: Man(a1-3)[Man(a1-6)]Man(a1-6)[Man(a1-2)Man(a1-3)]Man(b1-4)GlcNAc(b1-4)GlcNAc
# In short: as §1
# [21] = biological target: Man(a1-3)[Man(a1-6)]Man(a1-6)[Man(a1-3)]Man(b1-4)GlcNAc(b1-4)GlcNAc
# In short: as §1
# [22] = biological target: Neu5Ac(a2-3)Gal(b1-4)GlcNAc
# In short: as §1
# [23] = biological target: Neu5Ac(a2-3)Gal(b1-4)GlcNAc6S
# In short: as §1
# [24] = biological target: Neu5Ac(a2-3)Gal(b1-4)[Fuc(a1-3)]GlcNAc
# In short: as §1
# [25] = biological target: Neu5Ac(a2-3)Gal(b1-4)[Fuc(a1-3)]GlcNAc(b1-6)[Gal(b1-3)]GalNAc
# In short: as §1
# [26] = biological target: Neu5Ac(a2-3)[GalNAc(b1-4)]Gal(b1-4)GlcNAc
# In short: as §1
# [27] = biological target: Neu5Ac(a2-6)Gal(b1-4)GlcNAc(b1-2)Man(a1-3)[GlcNAc(b1-2)Man(b1-4)GlcNAc(b1-2)Man(a1-6)]Man(b1-4)GlcNAc(b1-4)GlcNAc
# In short: as §1
# [28] = biological target: Neu5Ac(a2-6)Gal(b1-4)GlcNAc6S
# In short: as §1
# [29] = biological target: Neu5Ac(b2-6)Gal(b1-4)GlcNAc
# In short: as §1
# Neu5Gc(a2-3)Gal(b1-4)Glc = biological target: Neu5Gc(a2-3)Gal(b1-4)Glc
# In short: as §1
binder,measurement,setting,value
B1,glycan array binding signal (z-score),[1],0.148
same,glycan array binding signal (z-score),[2],-0.137
same,glycan array binding signal (z-score),Fuc(a1-3)GlcNAc,0.009
same,glycan array binding signal (z-score),[3],-0.157
same,glycan array binding signal (z-score),[4],0.044
same,glycan array binding signal (z-score),[5],-0.15
same,glycan array binding signal (z-score),Gal(b1-2)Gal,-0.033
same,glycan array binding signal (z-score),[6],-0.172
same,glycan array binding signal (z-score),[7],5.73
same,glycan array binding signal (z-score),[8],-0.216
same,glycan array binding signal (z-score),[9],-0.176
same,glycan array binding signal (z-score),Gal3S(b1-3)GlcNAc,-0.026
same,glycan array binding signal (z-score),[10],0.018
same,glycan array binding signal (z-score),[11],-0.272
same,glycan array binding signal (z-score),[12],1.73
same,glycan array binding signal (z-score),[13],-0.105
same,glycan array binding signal (z-score),[14],-0.336
same,glycan array binding signal (z-score),[15],-0.267
same,glycan array binding signal (z-score),[16],7.92
same,glycan array binding signal (z-score),[17],3.37
same,glycan array binding signal (z-score),[18],7.69
same,glycan array binding signal (z-score),[19],4.83
same,glycan array binding signal (z-score),[20],11.8
same,glycan array binding signal (z-score),[21],0.127
same,glycan array binding signal (z-score),[22],-0.217
same,glycan array binding signal (z-score),[23],-0.127
same,glycan array binding signal (z-score),[24],-0.257
same,glycan array binding signal (z-score),[25],-0.407
same,glycan array binding signal (z-score),[26],-0.085
same,glycan array binding signal (z-score),[27],-0.249
same,glycan array binding signal (z-score),[28],-0.341
same,glycan array binding signal (z-score),[29],-0.361
same,glycan array binding signal (z-score),Neu5Gc(a2-3)Gal(b1-4)Glc,-0.065
